Source: the supplement of paper PMC6555819

How the values were obtained:
Test in all cases: PBM binding z-score (relative to random genomic background probes); higher = stronger binding; sequences stand for … in GC…GCGATTGACAGCGTAGAATGAAGG
[1] = tested on: FXR:RXRa (NR concentration 270 nM, RXRa partner concentration 90 nM)
How it was run: (§1)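 Scanned fluorescence from custom Agilent 4×180K protein-binding microarrays was regression-normalized. Binding z-scores use random background probes as reference. Ligand-free nuclear receptor dimers were incubated on the arrays for 1 h and detected with antibodies against each partner (one per run).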

[2] = tested on: LXRa:RXRa (NR concentration 270 nM, RXRa partner concentration 90 nM)
How it was run: as §1

[3] = tested on: LXRa homodimer (NR concentration 270 nM)
How it was run: as §1

[4] = tested on: LXRb:RXRa (NR concentration 270 nM, RXRa partner concentration 90 nM)
How it was run: as §1

[5] = tested on: LXRb homodimer (NR concentration 270 nM)
How it was run: as §1

[6] = tested on: PPARa:RXRa (NR concentration 270 nM, RXRa partner concentration 90 nM)
How it was run: as §1

[7] = tested on: PPARg:RXRa (NR concentration 180 nM, RXRa partner concentration 90 nM)
How it was run: as §1

[8] = tested on: PPARg:RXRa 270nM:90nM, anti-RXR (NR concentration 270 nM, RXRa partner concentration 90 nM)
How it was run: as §1

[9] = tested on: PPARg:RXRa 30nM:10nM, anti-RXR (NR concentration 30 nM, RXRa partner concentration 10 nM)
How it was run: as §1

[10] = tested on: PPARg:RXRa 90nM:30nM, anti-RXR (NR concentration 90 nM, RXRa partner concentration 30 nM)
How it was run: as §1

| Sequence | PBM binding z-score [1] | PBM binding z-score [2] | PBM binding z-score [3] | PBM binding z-score [4] | PBM binding z-score [5] | PBM binding z-score [6] | PBM binding z-score [7] | PBM binding z-score [8] | PBM binding z-score [9] | PBM binding z-score [10] |
| --- | --- | --- | --- | --- | --- | --- | --- | --- | --- | --- |
| GCTTGTGGATCAAGGTTAAGAAAGACTAAGCTAA | 0.286 | 0.783 | -0.433 | 0.442 | -0.254 | 1.52 | 0.82 | 1.79 | 0.395 | 1.24 |
| CTGACTGGGGCAAGGTTACCATAACGCACAGCCA | 0.457 | 0.792 | -0.00434 | 1.54 | -0.221 | 2.63 | 4.03 | 4.4 | 1.45 | 3.67 |
| CCTACTGGCCCACGAAAGGTCATTGATTCAGTGA | 3.58 | 4.35 | 5.66 | 4.39 | 0.684 | 4.2 | 0.749 | 2.36 | 0.593 | 1.47 |
| TCTTGTAGATCAAGCAGGTTAACAAAGCCTGAGT | 0.489 | 0.545 | 0.00608 | 0.81 | -0.426 | 0.99 | -0.0763 | 1.23 | 2.44 | 2.04 |
| AGAATGAGGTTATTAGGATCAGGGAATTGCGGTC | 2.04 | 1.69 | 0.286 | 1.38 | 0.314 | 2.79 | 2.39 | 2.69 | 0.762 | 1.59 |
| TCAGACAGGTGAAGGTAACTAAGGTACGCAGTCG | 1.03 | 2.57 | -0.132 | 1.44 | -0.0558 | 1.51 | 0.892 | 2.34 | 3.8 | 3.21 |
| CGTCCAAGGTCAGAGAGGTAAGTGAATGCCGAGT | 4.98 | 3.18 | 0.174 | 2.39 | -0.0952 | 3.93 | 2.19 | 2.66 | 0.414 | 1.42 |
| TCTATTAGTTGAAGGGCAACAGACGAGTCCGTTT | 0.85 | 0.613 | 0.367 | 0.805 | 0.326 | 0.993 | 0.441 | 2.09 | 3.73 | 2.9 |
| ATCTCTAGATAAAGATAGTTCAGTGAATGCAAAT | -0.281 | 0.122 | 0.343 | 0.191 | 0.206 | -0.0361 | 0.872 | 0.0626 | 0.338 | 0.179 |
| TCTTGTAGATCAACAGGAGGTTGAGAAAGATCGA | -0.0264 | -0.201 | -0.188 | -0.211 | -0.144 | 0.467 | -0.1 | 1.33 | 2.81 | 2.24 |
| CCTACTGGGACACGAAAGGTCATTGATTCAGTGA | 3.84 | 4.83 | 5.13 | 4.17 | 0.785 | 4.65 | 4.68 | 4.72 | 2.24 | 4.34 |
| AATACAGGGTCACTAGGCCAGACTAGGTACGAAT | 6.12 | 5.24 | 0.88 | 3.8 | 0.693 | 5.84 | 7.65 | 6.41 | 3.21 | 5.35 |
